The source of these data is ChEMBL document CHEMBL4513216, “Probing the Open Global Health Chemical Diversity Library for Multistage-Active Starting Points for Next-Generation Antimalarials” (ACS Infect Dis, 2020).

The structures appear in SMILES notation. The campaign covered roughly 69,000 compounds. About 8,600 (12%) showed an effect of 50% or more. The sample as a whole holds a higher share of strong results than the screen did.

The test concerns Plasmodium berghei. The experiment in a line: Screen against P. berghei liver stage (PbLuc), transformed with Luciferase, at 10uM. As to conditions: tested at 10 uM. In kind it is functional, HepG2.
With `O=C(c1cccnc1)N1CCCC(c2ccnc3nccn23)C1` (configuration not stated), the INHIBITION was determined as 9.3875%.

With `Cc1nc2[nH]cnc(Nc3cnn(C)c3)c-2n1`, the INHIBITION is listed as -10.6%.

For the molecule `CCS(=O)(=O)N1CCOC2(CCCN(c3cnccn3)C2)C1` (configuration not stated), the INHIBITION came out at -7.59%.

Regarding `COc1cc(CNCc2ccco2)ccc1OCCO`, the INHIBITION is on record as 10.6%.

As for `FC1(F)CCN(Cc2ccccn2)CC12CCN(c1cccnc1)C2` (configuration not stated), the INHIBITION is reported as 85.9%.

With `CN1CCCC(c2cccc(Cc3ccccc3Cl)n2)C1` (configuration not stated), the INHIBITION is 51.7%.

For the molecule `CC(C)(C)C1SCC(=O)Nc2c1c(O)nn2C1CCCC1` (configuration not stated), the INHIBITION is reported as 48%.

For the molecule `Cc1ccc(CNCc2nnc3n2CCCC3C(F)(F)F)o1` (configuration not stated), the INHIBITION worked out at 4.92%.

Turning to `Cn1ccnc1-c1ccc(NCCC2COc3ccccc3O2)nn1` (configuration not stated), the INHIBITION was 34%.

With `Cc1ccc(CN(Cc2nc3c(cnn3C)c(=O)[nH]2)C2CC2)o1`, the INHIBITION was 15.5%.

On to `Cc1nn(C)c(C)c1C(=O)N1CCN(C(=O)CC2CCCCC2)CC1`, for which the INHIBITION stood at 39.4%.

On to `Cn1cccc1C(=O)N1CCC2(CCCN(CC3CC3)C2=O)C1` (configuration not stated), for which the INHIBITION is 9.63%.

With `Cc1nccc(C(=O)N2CCCC(c3cc(C(F)(F)F)[nH]n3)C2)n1` (configuration not stated), the INHIBITION is given as 40%.

As to `Cc1nc(C)c(C(=O)N2Cc3ccccc3OCC2CN(C)C)o1` (configuration not stated), the INHIBITION is 11.8%.

Turning to `O=C1N(CC2CC2)CCC12CCN(CC1CC1)CC2`, the INHIBITION is reported as 21.7%.

Consider `CCn1ccnc1CN1CCN(CC(O)c2ccco2)CC1` (configuration not stated), for which the INHIBITION turned out to be 10.55%.

`COc1cc(C(C)=O)ccc1OCCNCc1ccco1`: the INHIBITION is listed as 5.67%.

Take `CC(CNC1CCN(Cc2ccncc2)CC1)c1ccc(F)cc1F` (configuration not stated): the INHIBITION was -0.275%.

Consider `Cc1cc(N2CCN(C(=O)c3cc(Cl)c[nH]3)CC2)nc(C)n1`, for which the INHIBITION came out at 5.76%.

In the case of `NC(=O)N1CCc2cc(C(=O)O)c(-c3ccsc3)nc2CC1`, the INHIBITION is listed as 74.8%.

In the case of `CC(C)C1CN(C(=O)c2ccc(Cl)cn2)CCCN1CC1CC1` (configuration not stated), the INHIBITION is on record as 14.9%.

As to `CC(=O)N1CCC(Cc2cnc(-c3c(C)nn(C)c3C)cn2)C1` (configuration not stated), the INHIBITION turned out to be 33.5%.

As to `Cc1nc(CN2CCCC(c3nccs3)C2)cs1` (configuration not stated), the INHIBITION is 24.05%.

In the case of `FC1(F)CCN(Cc2ccncc2)CC12CCN(c1cccnc1)C2` (configuration not stated), the INHIBITION stood at 91.9%.

For `O=C(Nc1ccccc1F)N1CCN(Cc2noc(C3CC3)n2)CC1`, the INHIBITION was found to be 11.8%.

`CN(C)CC1CN(Cc2coc(-c3cccs3)n2)CCO1` (configuration not stated): the INHIBITION is 32.8%.

For `CC(=O)N1CCC(N[C@@H]2CO[C@H](CNC(=O)c3cccs3)[C@H]2O)CC1`, the INHIBITION was found to be 60.9%.

For the molecule `COCCN1CCc2ccccc2NCCC1=O`, the INHIBITION is given as 16.9%.

Regarding `CCn1ncc2c1C(COCC1CC1)N(Cc1nccs1)CC2` (configuration not stated), the INHIBITION is 13.7%.

On to `N[C@@H]1c2ccccc2C2(CCN(C(=O)c3cncc(Cl)c3)CC2)[C@H]1O`, for which the INHIBITION turned out to be 8.5%.

For `c1cn(-c2cncc(C3CCNCC3)n2)cn1`, the INHIBITION is reported as -64.7%.

Turning to `Cc1nc(Nc2nnc(C)s2)cc(C2CCCN2c2ccncn2)n1` (configuration not stated), the INHIBITION was 25.6%.

Consider `CS(=O)(=O)N1CCCC12CCCN(S(=O)(=O)c1cccc(F)c1)C2` (configuration not stated), for which the INHIBITION was -2.35%.

`Cc1nccn1CCN(C)c1nc(-c2cccnc2)nc2c1CCNC2`: the INHIBITION was -1.25%.

As to `COC(=O)c1ccc(C2SCC(=O)Nc3ccsc32)cc1` (configuration not stated), the INHIBITION was determined as 78.1%.

As for `CN(Cc1ccno1)c1nc(C2CCCC2)nc2c1cnn2C`, the INHIBITION was found to be 20%.

On to `CCOc1ccc2[nH]c(=O)c(CN3CCCC3c3ccccn3)cc2c1` (configuration not stated), for which the INHIBITION turned out to be 32.7%.

With `O=c1c2ccccc2nnn1CN(CC1CCOC1)C1CC1` (configuration not stated), the INHIBITION amounted to -5.92%.

As for `CN1CCN(Cc2cnn(-c3ccccc3Cl)c2)[C@H]2CS(=O)(=O)C[C@H]21`, the INHIBITION is -54.8%.

Turning to `O=C(Cc1ccc(F)cc1F)NCC(=O)Nc1ccccn1`, the INHIBITION is on record as 45%.

Regarding `Cc1cc(Cl)ccc1S(=O)(=O)NCC(C)N1CCN(C)CC1` (configuration not stated), the INHIBITION worked out at 68.3%.

For the molecule `CC(C)COC[C@H]1CC[C@H]2[C@H](CCN2C(=O)c2ccncc2F)O1`, the INHIBITION came to 53%.

In the case of `COCC(=O)N1CCCCC1c1nc(N(C)C)ncc1-c1cc(C)no1` (configuration not stated), the INHIBITION is on record as 17.435%.

In the case of `O=c1n(CCNCc2ccc3ccccc3c2)nc2ccccn12`, the INHIBITION is listed as -23.4%.

For `COCc1ccccc1NC(=O)c1ccoc1`, the INHIBITION was found to be -80.7%.

As for `CC(=O)NC[C@]1(O)CCN(C(=O)c2ccc3c(c2)OCO3)C[C@H]1O`, the INHIBITION was determined as 59%.

`COc1ncccc1NC(=O)N1CCC(CNC(C)=O)CC1`: the INHIBITION is on record as 7.9%.

In the case of `CNC(=O)c1ccc(C2CN(C(=O)c3c[nH]nc3C)CCO2)nc1` (configuration not stated), the INHIBITION is listed as -20.2%.

Consider `Cc1cc(C(=O)NCCC(=O)N2CCCc3ccccc32)no1`, for which the INHIBITION stood at 1.51%.

Consider `CCCc1nnc(N(C)CC2CCN(CC(C)C)C2)o1` (configuration not stated), for which the INHIBITION came to -62.4%.

Regarding `O=C(NCc1cccnc1N1CCCCC1)c1ccc2cc[nH]c2c1`, the INHIBITION is reported as 2.7%.

Take `COc1ccc(CC(=O)N2CCCCC2Cn2cccn2)cc1OC` (configuration not stated): the INHIBITION came to 0.79%.

For the molecule `Cc1nc(CN(C)Cc2nc(-c3sccc3C)oc2C)no1`, the INHIBITION was 56.3%.

With `Fc1ccc(CN2CCO[C@H]3[C@H](OCC4CCCC4)CC[C@@H]32)cc1`, the INHIBITION is 66.8%.

On to `COc1ccc(CN(C(=O)C2CCCO2)c2ccncc2)cc1` (configuration not stated), for which the INHIBITION was 27.5%.

As to `CC(NC(=O)NCc1ccccc1Cl)c1ccccn1` (configuration not stated), the INHIBITION is recorded as -49.5%.

For `O=C(C1CC1)N1CCC2(CCCN2Cc2ccc(F)cc2)CC1`, the INHIBITION is 13.7%.

In the case of `CC(C)C(=O)N1CCCC(Cc2ccccn2)C1` (configuration not stated), the INHIBITION is on record as 25%.

As to `Cc1nn(C)c(Cl)c1C1CCCN1C(=O)CCNc1ncccn1` (configuration not stated), the INHIBITION amounted to -35.7%.

With `O=C1c2cccnc2OC(CN2CCOCC2)CN1Cc1cccs1` (configuration not stated), the INHIBITION is recorded as 15.4%.

For the molecule `CC(=O)N1N=C(c2ccccc2)OC1C(=O)N(C)CCc1ccccc1` (configuration not stated), the INHIBITION is reported as 38.2%.

For `O[C@@H]1CN(Cc2cc(Cl)cc3cccnc23)C[C@@H]1O`, the INHIBITION is 51.3%.

Regarding `CC(=O)c1c(O)n(C)c2ccc(F)cc12`, the INHIBITION worked out at 5.75%.

With `COc1cccc(C(=O)NS(=O)(=O)c2cc(Cl)sc2Cl)c1OC(F)F`, the INHIBITION worked out at 45.7%.

For `Nc1cc(-c2c[nH]nc2C2CCCN2S(=O)(=O)c2ccccc2)ccn1` (configuration not stated), the INHIBITION stood at 39.1%.

Consider `CCC(NC(=O)CC1CCN(CC)CC1)c1cn2cccnc2n1` (configuration not stated), for which the INHIBITION is on record as -15.3%.

On to `CCn1nc(C)c(CCNC(=O)C2CCCN(C(C)=O)C2)c1C` (configuration not stated), for which the INHIBITION came out at -20.2%.
